Hit rate of the full screen: of about 420,000 compounds, about 64,000 (15%) were called active. Roughly 27% stayed inconclusive and do not appear here. A selection follows. A number with no mark means an inactive call. Calls come from the whole dose curve; as a rule, active = well fitted inhibition curve with a large enough effect; inconclusive = small, poorly fitted or top-dose-only effect; inactive = flat fitted curve, though single readings scatter.
test: qHTS for Inhibitors of human tyrosyl-DNA phosphodiesterase 1 (TDP1): qHTS in cells in absence of CPT; conditions: DT40 Tdp1-/- hTDP1 cells, no CPT, ATP luminescence, 48 h; activity change, negative = growth inhibition: at 46.2 µM (top of the series); note: nearly all actives have a fitted effect of over 55% in size
Outline: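 Chicken DT40 Tdp1-/- cells stably complemented with human TDP1 were seeded at 400 cells/well with DMSO in place of 20 nM camptothecin. After compound pinning, cells grew at least 48 hr at 37 °C; viability read by CellTiter-Glo luminescence.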
% is set by controls: 0 for no effect and ±100 for the full control effect; potency is the fitted concentration of half-maximal effect.

Structure (SMILES) | activity change, negative = growth inhibition | Potency
Cc1cccc(NC(=O)CSc2nc3c(c(=O)[nH]2)CCCC3)c1C | -8.26% | 
NC(=O)C(=O)N/N=C/c1ccc([N+](=O)[O-])o1 |  | 15 µM (active)
COc1ccc(N2CCN(Cc3nnc(-c4ccccc4)o3)CC2)cc1 | 3.5% | 
CC1=CC(C)(C)Nc2ccc(OC(=O)CN3C(=O)C4CCCCC4C3=O)cc21 (stereo not given) |  | 2.31 µM (active)
CCC1CCCCN1C(=O)CSc1nc(C)cc(C)n1 (stereo not given) | 1.91% | 
COc1ccccc1NC(=O)CSc1nnc(Cc2cccn2C)n1-c1ccc(F)cc1 | -12.2% | 
CCOc1ccc2[nH]c(C(=O)N/N=C/c3cccc(OC)c3OC)cc2c1 |  | 16.4 µM (active)
COC(=O)c1ccc(C(=O)OC)c(NC(=S)N2CCCCC2)c1 | 0.473% | 
O=[N+]([O-])/C=C/c1ccc2c(ccn2Cc2ccccc2)c1 |  | 4.11 µM (active)
CCCNC(=O)c1ccccc1NC(=O)CSCc1ccc(OC)cc1 | -8.44% | 
CCCC(=O)N1CCc2[nH]c3ccccc3c2C1 | -23.5% | 
O=C(Cc1ccc(S(=O)(=O)N2CCOCC2)s1)Nc1ccc(Br)c(C(F)(F)F)c1 |  | 25.9 µM (active)
COCCn1c(=O)c(-c2ccc(OC)cc2)nc2cnc(Oc3cccc(Cl)c3)nc21 | -9.79% | 
Brc1cccc(-c2nnc3n2CCC3)c1 | -3.77% | 
CC1OC2C(OC1C)N(S(C)(=O)=O)CCN2S(C)(=O)=O (stereo not given) | -1.96% | 
CCSc1nnc(NC(=O)c2ccc(C)cc2)s1 | -4.86% | 
S=c1nccc(-c2cc(Cl)sc2Cl)[nH]1 | -28% | 
CS(=O)(=O)N(CC(=O)N1CCN(Cc2ccc3c(c2)OCO3)CC1)c1ccc2c(c1)OCO2 | -25.9% | 
Cc1ccc(CN2CCN(Cc3cccc(C)n3)CC2CCO)cc1 (stereo not given) | -6.22% | 
Cc1ccc(C(=O)Nc2c(-c3ccccc3)[nH][nH]c2=O)cc1 | 15% | 
COc1ccc(CNc2nc(NCc3ccc(OC)cc3)c3ncn(C4CCCC4)c3n2)cc1 |  | 2.31 µM (active)
C=CCSc1nnc(Cn2c(=O)sc3ccccc32)n1C | 10.5% | 
O=C(COC(=O)c1ncc(Cl)c(Cl)c1Cl)NCc1cccs1 | 9.23% | 
CCN(c1ccccc1)S(=O)(=O)c1ccc2[nH]c(=O)[nH]c2c1 | -5.25% | 
COc1ccc(/C=N/NC(=O)CNC(=O)c2ccc(S(=O)(=O)N3CCCC3)cc2)c(OC)c1 | -2.19% | 
COc1ccc(CCNC(=O)c2cc(-c3ccc4c(c3)OCO4)on2)cc1OC | 11.6% | 
CCOc1ccc(C(=O)NC(C(=O)NCc2ccccn2)C(C)C)cc1 (stereo not given) | -22.4% | 

Structure (SMILES) | activity change, negative = growth inhibition | Potency
Cc1ccc(NC(=O)CCC(=O)c2ccc(Br)cc2)cc1 | 8.36% | 
Cc1ccc(CC(=O)N(C)CC(=O)N(CC(C)C)c2c(N)n(CC(C)C)c(=O)[nH]c2=O)cc1C | -14.8% | 
NS(=O)(=O)c1ccc(CCNC(=O)Nc2ccc(Cl)cc2)cc1 | -22.3% | 
COc1ccc(C(=O)NCCCN2CCOCC2)cc1Br | 6.89% | 
CCCCN(C(=O)c1ccc(OC(F)(F)F)cc1)c1c(N)n(CCC)c(=O)[nH]c1=O | 10.6% | 
CCC1NC(=O)c2cccnc2-n2c1nc1ccc(C)cc1c2=O (stereo not given) |  | inactive
O=C(OCCO)c1cc(Cl)c(C(=O)OCCO)cc1Cl | -2.72% | 
COc1cc(C2/C(=C(\O)c3ccc4c(c3)CC(C)O4)C(=O)C(=O)N2c2nnc(C)s2)cc(OC)c1OC (stereo not given) | 11.4% | 
COc1cc(C(O)c2nc3ccccc3n2C)cc(OC)c1OC (stereo not given) |  | 18.4 µM (active)
Cc1ccc(NC(=O)Nc2cc(-c3ccccc3)nn2C)cc1Cl |  | 20.6 µM (active)
CCC1(C2CCN(Cc3cccnc3)CC2)NC(=O)N(CC2COc3ccccc3O2)C1=O (stereo not given) | -22.5% | 
CC(=O)Nc1cccc(C(=O)OCC(=O)NCc2cc(C)c(O)c(C)c2)c1 | 6.94% | 
CC(C)(C)C(=O)NCCCNc1ccc([N+](=O)[O-])cc1 | -0.828% | 
CCC1(C)Cc2c(sc3nc(SC)nc(N)c23)CO1 (stereo not given) | -40% | 
CCc1c(C)c2c(C)[nH]nc2oc1=O | -25% | 
Oc1ccc(Cl)cc1/C=N/c1nc2ccccc2[nH]1 | -2.28% | 
COc1ccc(CN2CN(C(C)C)CSC2=S)cc1 |  | 3.26 µM (active)
Cc1ccc(NC(=O)NCC(c2cccnc2)N2CCOCC2)cc1 (stereo not given) | 6.95% | 
Cc1ccccc1OCCC(=O)OCC(=O)NCCc1ccc(S(N)(=O)=O)cc1 | 10.2% | 
C[N+](C)(C)CCOP(=O)([O-])OC[C@H](O)CO | -9.67% | 
COc1ccc(Br)cc1CNC(=O)c1cc(=O)[nH]c2ccc(S(=O)(=O)N3CCCC3)cc12 | -7.47% | 
Cn1c(Cc2cccc3ccccc23)nnc1SCC(=O)N1CCN(c2cccc(Cl)c2)CC1 |  | 23.1 µM (active)
COc1cccc(NC(=O)C2c3cc(OC)c(OC)cc3C(=O)N(C)C2c2cccnc2)c1 (stereo not given) | -16.5% | 
O=C(Nc1cccc(Br)c1)c1ccc2snnc2c1 | -20.1% | 
Cc1nc2ccccn2c(=O)c1NC(=O)c1c(F)cccc1F | -16.3% | 
CC(=O)c1ccc(NC(=O)COc2ccccc2-c2nc(-c3ccccc3)no2)cc1 | -10.5% | 
COc1cccc(NC(=O)CC(c2ccc(OC(C)C)cc2)c2ccccc2OC)c1 (stereo not given) |  | 11.6 µM (active)

Structure (SMILES) | activity change, negative = growth inhibition | Potency
O=C(CN1C(=O)c2ccccc2S1(=O)=O)N1CCc2ccccc21 | -1.33% | 
CC1(C)NC(=O)N(CC(=O)Nc2ccc(-c3ccccc3)cc2)C1=O | -1.23% | 
COc1cccc(N2CC(NS(=O)(=O)c3ccc(Cl)cc3)CC2=O)c1 (stereo not given) | -18.3% | 
Cn1c(N)c(C(=O)COC(=O)c2ccc3ccccc3c2)c(=O)n(C)c1=O | -16.8% | 
Cc1cccc(NC(=O)C(C)N2C(=O)C3C4CC(C(Br)C4Br)C3C2=O)c1 (stereo not given) | 1.71% | 
COc1ccc(C(=O)NCC(c2ccc(N(C)C)cc2)N2CCc3ccccc32)c(OC)c1 (stereo not given) |  | 20.6 µM (active)
C/C(=N\NC(=O)c1ccoc1C)c1ccccc1O |  | 11.6 µM (active)
O=C(CNCCO)NC12CC3CC(CC(C3)C1)C2 | 0.175% | 
O=C1CC(Sc2ncn[nH]2)C(=O)N1c1ccccc1 (stereo not given) |  | 11.6 µM (active)
CCOC(=O)c1cc2ccccc2nc1C | -9.4% | 
O=C(O)CCn1c(SCc2cc(=O)n3ccccc3n2)nc2ccsc2c1=O | -2.92% | 
CCSC1(SCC)N=C(N)C2(C#N)C(c3ccccc3)NC(C)=CC12C#N (stereo not given) | -15% | 
FC(F)(F)c1cccc(-c2nc(COc3ccc(Cl)cc3Cl)no2)c1 | -3.5% | 
Cc1cc(C)c(S(=O)(=O)N2C=CC(C(F)(F)F)=NCC2)c(C)c1 | -29.9% | 
COCCn1c(CCC(=O)Nc2cc(C)ccc2C)nc2cccnc21 | -22.2% | 
NC(=O)C[n+]1cccc(C(N)=O)c1 | 3.03% | 
CCOc1ccc(S(=O)(=O)NCCC(=O)NCC(C)(C)N2CCOCC2)cc1 | -6.6% | 
O=[N+]([O-])c1cccc(C=NN=Cc2ccccc2O)c1 | -0.122% | 
COC(=O)c1ccc(-c2nc3cc(NC(C)=O)ccc3o2)cc1 | -15% | 
CNC(=O)N1c2ccccc2C=Cc2ccccc21 | -7.48% | 
O=C(Nc1ccc([N+](=O)[O-])cc1)C1(c2ccccc2)CCOCC1 | -23.3% | 
Cc1cc(C(=O)OCC(=O)Nc2nnc(C(C)C)s2)c2ccccc2n1 | -1.36% | 
CC(C)C(=O)OCC(=O)Nc1ccc2c(c1)CCC2 | 1.2% | 
CCCn1nc(C(=O)Nc2ccc3nc(C)sc3c2)c2ccccc2c1=O |  | 18.4 µM (active)
CCC(C)NC(=O)/C=C/c1ccc(S(=O)(=O)NCc2ccco2)cc1 (stereo not given) | -2.93% | 
COc1ccc(-c2nc3cc([N+](=O)[O-])ccc3o2)cc1OC | -5.45% | 
Cc1cc(S(=O)(=O)NCc2ccccn2)c(Cl)cc1Cl | -22.2% | 

Structure (SMILES) | activity change, negative = growth inhibition | Potency
CSC1=NC2(C)CCCCC2C12C=CC(=O)C=C2 (stereo not given) | 13.8% | 
CCOC(=O)N/N=C/c1cccnc1 | -4.41% | 
O=C(NCc1cccc(CNC(=O)Nc2cccc(O)c2)c1)Nc1cccc(O)c1 | -4.41% | 
COc1ccc(Br)c2c1C(=O)CC2 | -9.71% | 
CS(=O)(=O)N(CC(=O)N1CCOCC1)c1ccc2c3c(cccc13)CC2 | -0.193% | 
COc1ccc(-c2cc(C(F)(F)F)nc(NCc3cccnc3)n2)cc1 | -9.36% | 
COc1cccc(N2CC(NC(=O)/C=C\c3ccccc3)CC2=O)c1 (stereo not given) | -25.4% | 
CC(C)OCCCNC(=O)C1CC(=O)N(C2CCCCCCC2)C1 (stereo not given) | -2.8% | 
CCCC(=O)N(CCN1CCOCC1)c1nc2ccc(OCC)cc2s1 | -20% | 
CCCCC(c1nnnn1CS(=O)(=O)c1ccc(C)cc1)N1CCC(C(N)=O)CC1 (stereo not given) | -20.1% | 
OCCNc1ncnc2oc(-c3ccco3)c(-c3ccco3)c12 |  | 20 µM (active)
COc1cccc(CN2CCC(C(=O)NC(c3ccc4c(c3)OCO4)c3ccccn3)CC2)c1 (stereo not given) | -23.3% | 
O=C(O)C1CCN(c2ccc([N+](=O)[O-])cc2[N+](=O)[O-])CC1 | -1.31% | 
CCOC(=O)CCC(=O)OCC(=O)NC(C)C1CC2CCC1C2 (stereo not given) | -12.4% | 
O=C(CSc1nnc(-c2ccncc2)o1)Nc1cccc(Cl)c1 | -5.19% | 
CN(CC(=O)N1CCN(c2ccccc2)CC1)S(=O)(=O)c1cccs1 | -22.1% | 
COc1cc(C2C3=C(CCCC3=O)OC3=C2C(=O)CCC3)ccc1OCC(=O)Nc1ccccc1 | -25.5% | 
COC(=O)COc1cccc2c(=O)n(CC(=O)NCc3ccccc3)ccc12 |  | 2.06 µM (active)
CN(CC(=O)Nc1ccccc1C(F)(F)F)C(=O)Cc1ccccc1F | -4.86% | 
CCOC(=O)C1CCN(C(=O)COc2cc(C)c(Br)c(C)c2)CC1 | -22.3% | 
CCOC(=O)c1cc(NC(=O)c2cccnc2)ccn1 | 1.41% | 
CCOc1ccc(NS(=O)(=O)c2ccc(OCC(=O)NCCCOC)cc2)cc1 | -13% | 
COc1ccc(C2=NC3(CCCCC3)N(CC(=O)Nc3ccc(C(C)C)cc3)C2=O)cc1 |  | 20.6 µM (active)
CC(C)OCCCNC(=O)CN1C(=O)/C(=C/c2ccccc2F)Oc2ccccc21 |  | 10.3 µM (active)

From PubChem BioAssay AID686978 (National Center for Advancing Translational Sciences (NCATS), 2013)
